Test results taken from the supplement of paper PMC10849652.
The full data set covers some 7,900 targets. This sample favours those with a hit. About 0.6% of all pairs of compound and target were hits.

Assays:
Assay in all cases: log2 fold change, soluble protein after heating vs DMSO (PISA); higher = thermal stabilisation; K562 cells, 10 uM, 30 min; active = over 0.2 and 3.5 SD of the protein, either way, in both replicates (recomputed)
saracatinib = compound: CN1CCN(CCOc2cc(OC3CCOCC3)c3c(Nc4c(Cl)ccc5c4OCO5)ncnc3c2)CC1 [saracatinib]
Outline: (§1)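 K562 cells (2×10^6 cells/mL) were treated with 10 μM compound for 30 min, and aliquots were heated for 3 min over 48°C-58°C. Pooled aliquots were extracted in PBS with 0.5% NP-40 at 4°C, and the supernatant after 21,000xg for 90 min was measured by TMTpro 16plex LC-MS/MS with channel sums equalised. Reported thermal stability, relative to control samples and from duplicates, is a log2 fold change.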

sotrastaurin = compound: CN1CCN(c2nc(C3=C(c4c[nH]c5ccccc45)C(=O)NC3=O)c3ccccc3n2)CC1 [sotrastaurin]
Outline: as §1

alvocidib = compound: CN1CC[C@H](c2c(O)cc(O)c3c(=O)cc(-c4ccccc4Cl)oc23)[C@H](O)C1 [alvocidib]
Outline: as §1

Tubastatin A = compound: CN1CCc2c(c3ccccc3n2Cc2ccc(C(=O)NO)cc2)C1 [Tubastatin A]
Outline: as §1

[1] = compound: CNC(=O)C1=CC=CC=C1NC2=NC(=NC=C2Cl)NC3=C(C=C(C=C3)N4CCOCC4)OC
Outline: as §1

defactinib = compound: CNC(=O)c1ccc(Nc2ncc(C(F)(F)F)c(NCc3nccnc3N(C)S(C)(=O)=O)n2)cc1 [defactinib]
Outline: as §1

rucaparib = compound: CNCc1ccc(-c2[nH]c3cc(F)cc4c3c2CCNC4=O)cc1 [rucaparib]
Outline: as §1

[2] = compound: CNc1nc(-c2ccc3c(N)n[nH]c3c2)cc(N2C[C@@H](C(=O)NC3CCCCC3)CC[C@H]2C)n1
Outline: as §1

encorafenib = compound: COC(=O)N[C@@H](C)CNc1nccc(-c2cn(C(C)C)nc2-c2cc(Cl)cc(NS(C)(=O)=O)c2F)n1 [encorafenib]
Outline: as §1

[3] = compound: COC(=O)[C@H](CCSC)NC(=O)C1=C(C=C(C=C1)NC[C@H](CS)N)C2=CC=CC=C2
Outline: as §1

Measured: log2 fold change

ROCK2 (UniProt O75116)
inactive: saracatinib 0.02 | sotrastaurin -0.096 | alvocidib -0.01 | Tubastatin A -0.001 | [1] -0.062 | defactinib -0.097 | rucaparib -0.027 | [2] 0.212 | encorafenib 0.042 | [3] -0.003

RPS27A (UniProt P62979)
inactive: saracatinib 0.029 | sotrastaurin 0.107 | alvocidib 0.136 | Tubastatin A -0.013 | [1] 0.05 | defactinib 0.227 | rucaparib 0.105 | [2] 0.043 | encorafenib -0.007 | [3] 0.156

SCAF8 isoform 2 (UniProt Q9UPN6)
inactive: saracatinib -0.078 | sotrastaurin -0.09 | alvocidib -0.167 | Tubastatin A 0.006 | [1] -0.085 | defactinib -0.083 | rucaparib 0.004 | [2] 0.016 | encorafenib 0.018 | [3] -0.06

ROMO1 (UniProt P60602)
UniProt P60602, sequence (P60602 whole entry, looked up): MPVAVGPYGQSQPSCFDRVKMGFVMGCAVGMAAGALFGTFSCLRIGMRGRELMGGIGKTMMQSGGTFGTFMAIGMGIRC
inactive: saracatinib 0.022 | sotrastaurin -0.091 | alvocidib 0.023 | Tubastatin A 0.048 | [1] 0.013 | rucaparib -0.038 | [2] -0.012 | encorafenib 0.026

SDHAF4 (UniProt Q5VUM1)
UniProt Q5VUM1, sequence (Q5VUM1 whole entry, looked up): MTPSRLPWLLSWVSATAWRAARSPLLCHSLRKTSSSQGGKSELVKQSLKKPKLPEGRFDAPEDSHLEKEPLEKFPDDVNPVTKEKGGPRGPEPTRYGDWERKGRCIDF
inactive: saracatinib 0.139 | sotrastaurin 0.072 | alvocidib 0.079 | Tubastatin A 0.086 | [1] -0.037 | rucaparib -0.067 | [2] -0.032 | encorafenib -0.01

SENP6 (UniProt Q9GZR1)
UniProt Q9GZR1, sequence (Q9GZR1 whole entry, looked up): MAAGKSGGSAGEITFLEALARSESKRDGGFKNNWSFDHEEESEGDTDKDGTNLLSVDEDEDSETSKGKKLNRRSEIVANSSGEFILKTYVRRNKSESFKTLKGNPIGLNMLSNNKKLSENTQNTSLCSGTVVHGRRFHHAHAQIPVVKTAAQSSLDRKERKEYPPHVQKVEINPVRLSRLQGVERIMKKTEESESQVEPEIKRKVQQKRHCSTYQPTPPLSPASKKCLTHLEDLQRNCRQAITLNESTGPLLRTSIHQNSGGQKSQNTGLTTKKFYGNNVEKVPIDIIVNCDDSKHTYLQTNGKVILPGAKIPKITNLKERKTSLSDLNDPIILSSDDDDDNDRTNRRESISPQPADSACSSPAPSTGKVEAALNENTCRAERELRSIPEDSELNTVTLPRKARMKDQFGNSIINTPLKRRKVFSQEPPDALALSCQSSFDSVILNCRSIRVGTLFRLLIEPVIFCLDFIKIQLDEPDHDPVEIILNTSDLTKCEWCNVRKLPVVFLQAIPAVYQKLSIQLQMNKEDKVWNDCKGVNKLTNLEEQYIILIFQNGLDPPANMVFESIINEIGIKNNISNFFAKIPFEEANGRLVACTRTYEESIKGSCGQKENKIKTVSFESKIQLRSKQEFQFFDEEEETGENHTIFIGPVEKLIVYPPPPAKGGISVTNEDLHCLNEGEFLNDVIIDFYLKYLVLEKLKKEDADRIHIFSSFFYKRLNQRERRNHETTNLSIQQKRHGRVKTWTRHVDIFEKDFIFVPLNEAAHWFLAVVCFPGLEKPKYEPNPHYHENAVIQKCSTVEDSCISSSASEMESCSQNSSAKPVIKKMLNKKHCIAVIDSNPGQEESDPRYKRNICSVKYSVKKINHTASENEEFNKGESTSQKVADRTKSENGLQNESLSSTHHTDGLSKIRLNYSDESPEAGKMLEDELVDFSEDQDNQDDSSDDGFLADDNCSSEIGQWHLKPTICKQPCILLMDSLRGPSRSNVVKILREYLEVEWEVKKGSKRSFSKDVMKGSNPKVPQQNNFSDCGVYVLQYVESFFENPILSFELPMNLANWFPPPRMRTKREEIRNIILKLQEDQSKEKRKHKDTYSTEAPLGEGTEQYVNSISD
inactive: saracatinib 0.028 | sotrastaurin -0.008 | alvocidib -0.062 | Tubastatin A 0.063 | [1] -0.018 | defactinib -0.131 | rucaparib 0.003 | [2] -0.034 | encorafenib 0.016 | [3] 0

RPTOR (UniProt Q8N122)
inactive: saracatinib -0.005 | sotrastaurin -0.01 | alvocidib 0.123 | Tubastatin A 0.027 | [1] -0.044 | defactinib -0.074 | rucaparib -0.068 | [2] 0.033 | encorafenib 0.047 | [3] -0.039

SHROOM2 (UniProt Q13796)
inactive: saracatinib -0.118 | sotrastaurin 0.128 | alvocidib 0.071 | Tubastatin A 0.283 | [1] -0.29 | defactinib 0.059 | rucaparib -0.049 | [2] 0.08 | encorafenib -0.136 | [3] 0.1

RMC1 (UniProt Q96DM3)
inactive: saracatinib -0.002 | sotrastaurin -0.01 | alvocidib -0.105 | Tubastatin A 0.007 | [1] 0.014 | defactinib -0.041 | rucaparib 0.029 | [2] 0.014 | encorafenib -0.013 | [3] -0.018

SAMD4B (UniProt Q5PRF9)
inactive: saracatinib -0.349 | sotrastaurin -0.036 | alvocidib -0.059 | Tubastatin A 0.167 | [1] -0.132 | [2] 0.096

RNF167 (UniProt Q9H6Y7)
inactive: saracatinib -0.03 | sotrastaurin 0.064 | alvocidib 0.055 | Tubastatin A -0.021 | [1] 0.035 | defactinib 0.059 | [2] 0.042 | [3] -0.006

RPS4X (UniProt P62701)
inactive: saracatinib -0.164 | sotrastaurin -0.017 | alvocidib 0.247 | Tubastatin A 0.123 | [1] 0.063 | defactinib 0.302 | rucaparib 0.185 | [2] 0.089 | encorafenib 0.08 | [3] 0.014

RTN4IP1 (UniProt Q8WWV3)
UniProt Q8WWV3, sequence (Q8WWV3 whole entry, looked up): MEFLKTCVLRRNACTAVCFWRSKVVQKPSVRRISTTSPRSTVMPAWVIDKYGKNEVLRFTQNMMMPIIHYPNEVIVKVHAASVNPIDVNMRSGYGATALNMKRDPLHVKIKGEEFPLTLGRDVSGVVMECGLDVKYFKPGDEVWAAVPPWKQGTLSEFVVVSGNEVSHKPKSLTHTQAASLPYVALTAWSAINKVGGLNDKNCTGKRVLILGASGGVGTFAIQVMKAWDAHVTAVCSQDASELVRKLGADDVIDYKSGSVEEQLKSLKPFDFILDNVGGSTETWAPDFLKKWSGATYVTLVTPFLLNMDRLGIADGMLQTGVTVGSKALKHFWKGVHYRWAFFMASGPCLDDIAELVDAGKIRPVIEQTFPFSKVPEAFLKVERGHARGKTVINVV
active: Tubastatin A 0.611
inactive: saracatinib -0.264 | sotrastaurin 0.43 | alvocidib -0.27 | [1] -0.066 | defactinib -0.157 | rucaparib -0.178 | [2] -0.069 | encorafenib 0.02 | [3] 0.007

SEPTIN5 (UniProt G3XAH0)
inactive: saracatinib 0.045 | sotrastaurin 0.023 | alvocidib -0.033 | Tubastatin A -0.038 | [1] 0.042 | defactinib -0.023 | [2] 0.032 | [3] 0.028

RBM17 (UniProt Q96I25)
UniProt Q96I25, sequence (Q96I25 whole entry, looked up): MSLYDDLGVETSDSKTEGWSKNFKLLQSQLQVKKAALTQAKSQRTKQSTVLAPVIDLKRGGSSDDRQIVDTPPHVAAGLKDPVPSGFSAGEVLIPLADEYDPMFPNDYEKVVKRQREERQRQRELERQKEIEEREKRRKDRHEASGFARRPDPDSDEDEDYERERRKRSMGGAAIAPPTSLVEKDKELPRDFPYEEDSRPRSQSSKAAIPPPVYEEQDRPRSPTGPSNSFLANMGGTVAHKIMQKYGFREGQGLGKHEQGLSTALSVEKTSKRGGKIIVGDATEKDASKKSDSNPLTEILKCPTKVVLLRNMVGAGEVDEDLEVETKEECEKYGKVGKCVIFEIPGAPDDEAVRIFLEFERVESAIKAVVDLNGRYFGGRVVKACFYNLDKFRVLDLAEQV
inactive: saracatinib 0.005 | sotrastaurin -0.039 | alvocidib -0.018 | Tubastatin A 0.065 | [1] -0.03 | defactinib -0.174 | rucaparib 0.055 | [2] -0.025 | encorafenib 0.05 | [3] -0.044

RALA (UniProt P11233)
inactive: sotrastaurin 0.05 | alvocidib 0.013 | Tubastatin A -0.008 | [1] -0.045 | defactinib 0.017 | rucaparib 0.002 | [2] 0.086 | encorafenib 0.033 | [3] 0.004
active: saracatinib 0.203

RPS21 (UniProt P63220)
inactive: saracatinib -0.017 | sotrastaurin 0.005 | alvocidib 0.104 | Tubastatin A 0.246 | [1] 0.039 | defactinib 0.052 | rucaparib -0.039 | [2] -0.001 | encorafenib 0.021 | [3] 0.027

RNASET2 (UniProt O00584)
inactive: saracatinib 0.009 | sotrastaurin 0.01 | alvocidib 0.077 | Tubastatin A 0.003 | [1] -0.031 | defactinib -0.004 | rucaparib -0.163 | [2] -0.067 | encorafenib 0.015 | [3] -0.002

RPS3A (UniProt D6R9B6)
inactive: saracatinib -0.125 | sotrastaurin 0.202 | Tubastatin A 0.051 | [2] -0.086

SH3PXD2B (UniProt A1X283)
UniProt A1X283, sequence (A1X283 whole entry, looked up): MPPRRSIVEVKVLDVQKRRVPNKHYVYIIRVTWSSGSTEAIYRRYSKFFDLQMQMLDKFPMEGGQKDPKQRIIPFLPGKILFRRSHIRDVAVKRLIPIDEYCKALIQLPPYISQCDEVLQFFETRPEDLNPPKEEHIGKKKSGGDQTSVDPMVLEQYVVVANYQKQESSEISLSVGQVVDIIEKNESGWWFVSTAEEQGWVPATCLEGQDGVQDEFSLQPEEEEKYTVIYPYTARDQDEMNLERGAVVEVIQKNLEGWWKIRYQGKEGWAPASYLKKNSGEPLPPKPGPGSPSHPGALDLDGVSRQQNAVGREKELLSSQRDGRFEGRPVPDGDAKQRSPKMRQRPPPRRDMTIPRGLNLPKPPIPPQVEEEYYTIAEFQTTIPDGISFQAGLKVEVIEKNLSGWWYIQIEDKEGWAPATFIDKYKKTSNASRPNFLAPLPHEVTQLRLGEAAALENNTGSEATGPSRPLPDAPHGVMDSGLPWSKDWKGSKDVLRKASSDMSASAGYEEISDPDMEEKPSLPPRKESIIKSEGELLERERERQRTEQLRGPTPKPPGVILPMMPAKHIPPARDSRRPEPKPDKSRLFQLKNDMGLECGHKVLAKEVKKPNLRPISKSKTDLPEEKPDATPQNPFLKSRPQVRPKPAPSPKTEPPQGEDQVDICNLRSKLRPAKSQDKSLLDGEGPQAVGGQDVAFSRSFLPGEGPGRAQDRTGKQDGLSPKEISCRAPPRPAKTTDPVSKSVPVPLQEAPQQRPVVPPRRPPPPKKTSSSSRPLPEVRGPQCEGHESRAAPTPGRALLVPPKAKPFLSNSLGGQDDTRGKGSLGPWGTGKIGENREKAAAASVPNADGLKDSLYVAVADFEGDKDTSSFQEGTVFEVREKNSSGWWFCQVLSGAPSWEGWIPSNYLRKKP
inactive: sotrastaurin -0.017 | alvocidib -0.047 | Tubastatin A -0.013 | [1] 0.061 | defactinib 0.013 | rucaparib 0.238 | encorafenib 0.011 | [3] 0.359

S100A10 (UniProt P60903)
UniProt P60903, sequence (P60903 whole entry, looked up): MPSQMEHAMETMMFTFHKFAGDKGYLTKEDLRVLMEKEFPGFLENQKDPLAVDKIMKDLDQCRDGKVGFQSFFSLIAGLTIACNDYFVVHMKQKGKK
inactive: sotrastaurin -0.147 | alvocidib -0.293 | Tubastatin A 0.195 | rucaparib -0.038 | encorafenib -0.293

SLC1A3 (UniProt P43003)
active: [2] 0.481
inactive: saracatinib 0.277 | alvocidib 0.056 | Tubastatin A -0.157 | [1] -0.034 | defactinib -0.013 | rucaparib 0.027 | encorafenib 0.072 | [3] 0.106

RBM6 (UniProt P78332)
inactive: saracatinib -0.032 | sotrastaurin -0.077 | alvocidib -0.073 | Tubastatin A -0.077 | [2] 0.247

RBM48 isoform 2 (UniProt Q5RL73)
inactive: sotrastaurin -0.001 | alvocidib -0.011 | Tubastatin A 0.016 | [1] -0.065

RPS6KA3 (UniProt P51812)
UniProt P51812, sequence (P51812 whole entry, looked up): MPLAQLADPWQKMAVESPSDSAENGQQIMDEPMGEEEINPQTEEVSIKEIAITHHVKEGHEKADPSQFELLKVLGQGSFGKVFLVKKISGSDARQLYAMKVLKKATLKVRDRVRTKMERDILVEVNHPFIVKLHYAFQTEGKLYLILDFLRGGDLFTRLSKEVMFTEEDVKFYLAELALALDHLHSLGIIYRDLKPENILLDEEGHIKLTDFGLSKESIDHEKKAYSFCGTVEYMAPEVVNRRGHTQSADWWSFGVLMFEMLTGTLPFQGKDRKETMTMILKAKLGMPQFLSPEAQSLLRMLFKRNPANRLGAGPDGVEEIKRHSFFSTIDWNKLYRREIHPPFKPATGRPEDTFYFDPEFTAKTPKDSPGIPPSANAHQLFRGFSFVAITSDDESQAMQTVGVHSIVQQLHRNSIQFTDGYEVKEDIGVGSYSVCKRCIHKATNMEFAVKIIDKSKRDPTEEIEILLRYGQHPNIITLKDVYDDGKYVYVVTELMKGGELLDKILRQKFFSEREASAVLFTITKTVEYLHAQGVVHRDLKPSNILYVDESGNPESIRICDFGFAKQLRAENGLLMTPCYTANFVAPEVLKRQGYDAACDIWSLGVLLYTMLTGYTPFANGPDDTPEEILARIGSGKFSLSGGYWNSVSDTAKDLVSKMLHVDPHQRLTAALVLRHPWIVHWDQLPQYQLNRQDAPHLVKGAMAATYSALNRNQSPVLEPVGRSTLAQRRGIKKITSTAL
inactive: saracatinib 0.021 | sotrastaurin -0.049 | alvocidib -0.046 | Tubastatin A 0.019 | defactinib -0.148 | rucaparib 0.006 | [2] -0.049 | encorafenib -0.01 | [3] -0.027

RICTOR isoform 3 (UniProt Q6R327)
active: sotrastaurin 0.708
inactive: saracatinib 0.087 | Tubastatin A 0.092 | [1] 0.114 | rucaparib -0.128 | [2] 0.154 | encorafenib 0.068

RAB3D (UniProt O95716)
inactive: saracatinib 0.295 | alvocidib 0.126 | Tubastatin A 0.024 | [1] 0.022 | defactinib 0.064 | rucaparib -0.021 | [2] -0.016 | encorafenib -0.043 | [3] -0.094

RAB3IL1 (UniProt E9PK89)
inactive: sotrastaurin -0.082 | alvocidib 0.009 | Tubastatin A -0.095 | [1] -0.011 | defactinib -0.016 | rucaparib -0.074 | encorafenib 0.084 | [3] 0.045

SCLT1 (UniProt Q96NL6)
UniProt Q96NL6, sequence (Q96NL6 whole entry, looked up): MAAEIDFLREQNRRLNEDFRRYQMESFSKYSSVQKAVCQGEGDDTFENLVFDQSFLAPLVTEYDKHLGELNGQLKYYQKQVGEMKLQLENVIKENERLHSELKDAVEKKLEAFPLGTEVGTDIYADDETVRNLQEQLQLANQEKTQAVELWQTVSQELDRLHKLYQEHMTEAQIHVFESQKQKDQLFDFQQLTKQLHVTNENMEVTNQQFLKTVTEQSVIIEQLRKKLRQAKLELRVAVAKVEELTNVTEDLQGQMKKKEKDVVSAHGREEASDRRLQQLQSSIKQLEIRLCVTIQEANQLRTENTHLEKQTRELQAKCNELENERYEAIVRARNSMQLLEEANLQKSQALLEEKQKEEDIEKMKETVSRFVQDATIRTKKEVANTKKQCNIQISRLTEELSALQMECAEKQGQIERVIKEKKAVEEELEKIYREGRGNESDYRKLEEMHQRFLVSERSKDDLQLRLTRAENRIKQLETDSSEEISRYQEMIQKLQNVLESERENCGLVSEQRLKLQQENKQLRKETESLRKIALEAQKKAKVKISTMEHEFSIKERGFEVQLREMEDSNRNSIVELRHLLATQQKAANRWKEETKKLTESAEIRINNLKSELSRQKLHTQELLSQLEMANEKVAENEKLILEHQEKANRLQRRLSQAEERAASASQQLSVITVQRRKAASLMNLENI
inactive: saracatinib 0.073 | sotrastaurin -0.095 | alvocidib 0 | Tubastatin A 0.116 | defactinib -0.047 | [2] 0.121 | [3] -0.087

SERINC1 (UniProt Q9NRX5)
UniProt Q9NRX5, sequence (Q9NRX5 whole entry, looked up): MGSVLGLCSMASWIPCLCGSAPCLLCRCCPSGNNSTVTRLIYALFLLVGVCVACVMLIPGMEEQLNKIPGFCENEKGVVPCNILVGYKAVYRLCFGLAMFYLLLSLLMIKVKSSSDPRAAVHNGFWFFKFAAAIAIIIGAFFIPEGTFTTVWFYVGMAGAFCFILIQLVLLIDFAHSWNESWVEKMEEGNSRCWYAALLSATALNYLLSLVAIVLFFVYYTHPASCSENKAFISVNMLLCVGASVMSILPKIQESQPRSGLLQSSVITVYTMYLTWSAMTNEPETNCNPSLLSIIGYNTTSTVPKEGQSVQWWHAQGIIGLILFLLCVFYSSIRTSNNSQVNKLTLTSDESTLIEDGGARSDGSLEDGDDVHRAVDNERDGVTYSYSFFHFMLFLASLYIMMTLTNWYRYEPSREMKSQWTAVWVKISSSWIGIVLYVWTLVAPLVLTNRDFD
inactive: saracatinib 0.093 | sotrastaurin -0.053 | Tubastatin A -0.128 | [1] -0.008 | defactinib 0.031 | rucaparib -0.095 | [2] -0.088 | encorafenib -0.062 | [3] 0.055

RPS3 (UniProt E9PJN9)
inactive: saracatinib -0.069 | Tubastatin A 0.105 | rucaparib 0.064 | [2] -0.028 | encorafenib 0.052

RBM26 isoform 3 (UniProt Q5T8P6)
inactive: sotrastaurin -0.052

RNF220 isoform 3 (UniProt Q5VTB9)
inactive: [1] -0.067

RAD50, A0A494C0Y7
inactive: saracatinib -0.101 | sotrastaurin 0.048 | alvocidib -0.026 | Tubastatin A -0.079 | defactinib -0.146 | rucaparib -0.206 | [2] 0.198 | encorafenib 0.15 | [3] -0.055

RPAIN isoform 8 (UniProt Q86UA6)
inactive: saracatinib -0.036 | sotrastaurin -0.09 | alvocidib -0.036 | Tubastatin A -0.016 | defactinib -0.231 | [2] -0.082 | [3] 0.094

SEMG2 (UniProt Q02383)
inactive: sotrastaurin -0.016 | alvocidib 0.206 | Tubastatin A 0.025 | rucaparib -0.033 | encorafenib -0.011

SDCBP isoform 2 (UniProt O00560)
active: [2] -0.756
inactive: saracatinib -0.175 | sotrastaurin 0.042 | Tubastatin A -0.301 | [1] 0.115 | rucaparib -0.036 | encorafenib 0.032

RPS6KA5 (UniProt O75582)
inactive: [1] 0.083 | rucaparib 0.135 | encorafenib 0.148
